Assay results as given in PubChem BioAssay (NCATS).
Inconclusive results are not listed. Unmarked numbers belong to inactive results. Activity calls are given as the source filed them. Calls follow the shape of the dose curve; as a rule, active = well fitted inhibition curve with a large enough effect; inconclusive = small, poorly fitted or top-dose-only effect; inactive = flat fitted curve, though single readings scatter.
% is scaled to controls: 0 for no effect and ±100 for the full control effect; potency is read from the fitted curve at half-maximal effect.

These compounds were tested on NIH3T3 (assay: Cytotoxic Profiling of Annotated Libraries Using Quantitative High-Throughput Screening (AID 1296008; also: nearly all actives have a fitted effect of over 60% in size)). Conditions: Five cell lines viability, CellTiter-Glo ATP luminescence, 48-72 h; max response: hits give low values.
Procedure, shortened: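 Compounds were pin-transferred onto cells and incubated 48 or 72 hr at 37 degree Celsius, 95% humidity. CellTiter-Glo was added, plates sat 10 min at room temperature, then ATP-coupled luminescence was imaged as the viability read-out.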
For `COc1ccc(CC2NCCc3c2[nH]c2ccc(C)cc32)cc1OC` (centres undefined), the max response was -1.6%.
For `O=C(NOCC(O)CO)c1ccc(F)c(F)c1Nc1ccc(I)cc1F` (centres undefined), the Potency was 1.84 µM (active).
`O=C(CCCCN1CCOCC1)Nc1ccc(-c2cccnc2)cc1` showed a max response of 4.47%.
`CC(=O)O[C@@H]1[C@@H](CO)O[C@@](CO)(O[C@H]2O[C@H](COC(=O)/C=C/c3ccccc3)[C@@H](O)[C@H](O)[C@H]2O)[C@H]1O` showed a max response of 1.35%.
With `CC12CCC(C(OC3OC(COC4OCC(O)(CO)C4O)C(O)C(O)C3O)C1)C(C)(C)O2` (centres undefined) the max response was 0.27%.
Compound `CC(C)C1=CC2C(CC[C@]2(C)O)[C@](C)(O)CC1` (some centres undefined) has a max response of 2.57%.
With `C=C1C(=O)OC2CC3(C)C(CC12)C(C)=CC(O)C3OC(C)=O` (centres undefined) the max response was -1.8%.
Compound `CC1CCC2(CO)C(C(=O)O)=CCCC2C1(C)CCc1ccoc1` (centres undefined) has a max response of -11.3%.
`CC(C)=CCC[C@](C)(O[C@@H]1O[C@H](CO[C@@H]2O[C@H](CO)[C@@H](O)[C@H](O)[C@H]2O)[C@@H](O)[C@H](O)[C@H]1O)C1CC[C@]2(C)[C@@H]1[C@H](O)CC1[C@@]3(C)CC[C@H](O[C@@H]4O[C@H](CO)[C@@H](O)[C@H](O)[C@H]4O[C@@H]4O[C@H](CO)[C@@H](O)[C@H](O)[C@H]4O)C(C)(C)[C@@H]3CC[C@]12C` (some centres undefined) gave a max response of 4.71%.
`[N-]=[N+]=N[C@]1(CO)O[C@@H](n2ccc(=O)[nH]c2=O)[C@@H](O)[C@@H]1O` gave a max response of -4.26%.
Compound `CC1=CC(=O)CC(C)(C)[C@@]1(O)CC[C@@H](C)O[C@@H]1O[C@H](CO)[C@@H](O)[C@H](O)[C@H]1O` has a max response of 0.984%.
`CC1(C)CCC2(C(=O)OC3OC(CO)C(O)C(O)C3O)CCC3(C)C(=CCC4C5(C)CCC(OC6OC(C(=O)O)C(OC7OC(CO)C(O)C(O)C7O)C(OC7OC(CO)C(O)C(O)C7O)C6O)C(C)(C)C5CCC43C)C2C1` (centres undefined) was tested, and the max response was -0.359%.
`COc1cc2ncnc(Nc3ccc(F)c(Cl)c3)c2cc1NC(=O)/C=C/CN1CCCCC1` was tested, and the Potency was 16.4 µM (active).
Work on `CC12CCC(OC3OC(CO)C(O)C(OC4OC(CO)C(O)C(O)C4O)C3O)CC1CCC1C2CCC2(C)/C(=C3/COC(=O)C3)CCC12O` (centres undefined) yielded a max response of 4.18%.
`CC1OC(OC2C(C)OC(OC3C(OC(=O)C45CCC(C)(C)CC4C4=CCC6C7(C)CCC(OC8OC(C(=O)O)C(O)C(O)C8OC8OC(CO)C(O)C(OC9OC(C)C(O)C(O)C9O)C8O)C(C)(CO)C7CCC6(C)C4(C)CC5)OC(CO)C(O)C3O)C(O)C2O)C(O)C(O)C1O` (centres undefined) was tested, and the max response was -18.1%.
For `C/C1=C\CC[C@H](C)CCO[C@@H]2O[C@H](CO[C@@H]3OC[C@](O)(COC1=O)[C@H]3O)[C@@H](O)[C@H](O)[C@H]2O`, the max response was -5.92%.
In the case of `Cc1ccc(S(=O)(=O)n2ccc(-c3c(-c4ccc(Cl)cc4)noc3C)n2)cc1`, the max response is reported as -14.9%.
`Nc1ncnc2c1nc(N)n2[C@@H]1O[C@H](CO)[C@@H](O)[C@H]1O` was tested, and the Potency was 4.11 µM (active).
In the case of `CC(=O)O[C@H]1C[C@@](O)(C(C)C)C2[C@@H](OC(=O)c3ccc(O)cc3)C[C@@]3(C)O[C@H]3C[C@]21C` (some centres undefined), the max response is reported as -4.8%.
`CC/C=C\CC1C(=O)C=CC1(CCCCCCCC(=O)O)OC(C)=O` (centres undefined) showed a max response of 4.26%.
Work on `C/C(=C\C=C\C(C)C1CCC2(C)C3CCC4C(C)(C)C(=O)CCC45CC35CCC12C)C(=O)O` (centres undefined) yielded a max response of -13.8%.
Work on `COC(=O)[C@H](O)[C@H]1C(C)(C)[C@H](OC(=O)C(C)C)[C@@]2(O)C(=O)[C@]1(C)C1CC[C@]3(C)C(CC(=O)O[C@H]3c3ccoc3)[C@]13O[C@@H]32` (some centres undefined) yielded a max response of -25.1%.
`NC(=O)C(CCC(F)(F)F)N(Cc1ccc(-c2ncon2)cc1F)S(=O)(=O)c1ccc(Cl)cc1` (centres undefined) gave a max response of -69%.
`O=C(Nc1ccc(S(=O)(=O)Nc2ccccc2Cl)c(Cl)c1)c1ccccn1` gave a max response of -3.89%.
Compound `COc1cc2oc(-c3ccc(O)cc3O)cc2c(OC)c1CC=C(C)C` has a max response of 2.22%.
Compound `CC(C)(O)c1ccc2c(c1)C(O)C[C@H]1[C@](C)(C(=O)O)CCC[C@]21C` (some centres undefined) has a max response of 4.86%.
`CC1=C(C)C(=O)OC(C(C)C2CCC3C4C5OC5C5(O)CC(OC6OC(CO)C(OC7OC(C)C(O)C(O)C7O)C(O)C6O)CC(O)C5(C)C4CCC23C)C1` (centres undefined) gave a max response of 3.69%.
Compound `COC(=O)C1(C)CCC2(C(=O)O)CCC3(C)C(=CCC4C5(C)CC(O)C(OC6OCC(O)C(O)C6O)C(C)(CO)C5CCC43C)C2C1` (centres undefined) has a max response of -9.3%.
Compound `CC(=O)OC1C(c2ccccc2)CCC(c2ccccc2)C1OC(C)=O` (centres undefined) has a max response of 0.126%.
`c1ccc(N2CCN(CCc3nn[nH]n3)CC2)cc1` gave a max response of 1.1%.
Compound `COC(=O)[C@@H](O)[C@H]1[C@@]2(C)CC3(O)[C@@H](C(=O)[C@H]2O)[C@]24O[C@]25CC(=O)O[C@@H](c2ccoc2)[C@]5(C)CCC4[C@]13C` (some centres undefined) has a max response of -5.38%.
Work on `O=C(O)C1CN(Cc2ccc(-c3nc4cc(Cc5ccccc5F)ccc4s3)c(F)c2)C1` yielded a max response of 3.31%.
In the case of `CC1(C)CCCC2(C)C=C(C(=O)O)C(O)CC12` (centres undefined), the max response is reported as 1.16%.
`CCOC(=O)c1cc(C#N)c(N2CCC(C(=O)NS(=O)(=O)Cc3ccccc3)CC2)nc1C` gave a max response of 4.98%.
`CC1(C(=O)O)CCCC2(C)C3CCC4CC3(CCC12)CC4=O` (centres undefined) showed a max response of -6.02%.
For `CC(C)=CCC/C(C)=C/CO[C@@H]1O[C@H](CO)[C@@H](OC(=O)/C=C/c2ccc(O)cc2)[C@H](O[C@@H]2O[C@@H](C)[C@H](O)[C@@H](O)[C@H]2O)[C@H]1O`, the max response was -7.03%.
`N#C[C@@H]1C[C@H](F)CN1C(=O)CNC1[C@H]2CN(C(=O)c3ccc(F)cc3)C[C@@H]12` (some centres undefined) showed a max response of -2.06%.
`COc1cc(C(=O)NC2CCN(C)CC2)ccc1Nc1ncc2c(n1)N(C1CCCC1)CC(F)(F)C(=O)N2C` was tested, and the Potency was 2.06 µM (active).
With `C/C=C1\[C@H](O[C@@H]2O[C@H](CO)[C@@H](O)[C@H](O)[C@H]2O)OC=C(C(=O)OC)[C@H]1CC(=O)O` the max response was -1.8%.
